Reference: ChEMBL document CHEMBL3988442, “University of Dundee, Small-Polar-MMV Screening Library” (2021)
About 13,000 (27%) of roughly 48,000 compounds showed an effect of 50% or more. The list shows a part of the results.

What follows are compounds tested on Wolbachia pipientis (assay: Anti-Wolbachia Cell-Based Screen). Details: 5 µM.
Format: functional
Set-up: scale not given: in the data most compounds retested in dose-response had high values

SMILES	Percent Effect
Cc1ccc(N(C)[C@@H]2CC[C@@H]3CN(C(=O)CC4CCOCC4)C[C@@H]32)nn1	152.8%
CC(C#N)CN(C)C(=O)CCNC(=O)C(C)(C)C (stereo not given)	107.7%
Cc1cccc(N2CCN(CC(=O)N3CCCC(N(C)C)CC3)CC2)c1 (stereo not given)	-50.72%
CCN(CC)S(=O)(=O)N1CCCC1c1nnc2n1CCN(C)CC2 (stereo not given)	109.2%
Clc1ccccc1OC1CCN(CC2CCOC2)CC1 (stereo not given)	-1.584%
CC(c1nc(C2CC2)no1)N1CCN(Cc2noc(C3CC3)n2)CC1 (stereo not given)	103.7%
CNS(=O)(=O)CCn1cc(-c2cc3c(cc2OC)CCC3)nn1	-24.83%
CCOCC(=O)NCC(CC)(OC)c1ccccc1 (stereo not given)	1.259%
CC1=N[C@@]2(CC[C@@H]3CN(S(=O)(=O)CC(C)C)C[C@@H]32)C(=O)N1C	16.54%
CCOc1ccccc1-c1cc2c(cc1C(N)=O)OCO2	-7.69%
COc1c(Br)cccc1CCNC(=O)c1ncoc1C	-6.421%
COc1ccc(CCC(=O)NC2CCC(O)CC2)cc1OC (stereo not given)	-0.04658%
O=C(C1CC(F)(F)C1)N1C[C@@H]2CN(CC3CCCC3)CCO[C@@H]2C1.O=C(O)C(F)(F)F	97.34%
CC(C)(C)OC(=O)NC(C)(C)c1noc(Cn2ccnc2)n1	11.22%
CC1(C)CNC(=O)c2nc(CCN3CCCCC3CO)[nH]c2C1 (stereo not given)	-22.93%
CNc1cc(N2CCCC2CNCc2cnc(C)cn2)ncn1 (stereo not given)	-4.576%
CCn1c(CN(C)C(=O)c2ccc(N(C)C)nc2)nc2ccccc21	-11.95%
C[C@@H]1CN(C2(C(=O)N3CCOCC3)Cc3ccccc3C2)C[C@H](C)O1	-3.118%
O=C(CCn1cccc1)NCc1ccc(CN2CCCCCC2)o1	106.7%
O=C(c1ccoc1)N1CCC(NCc2ccccc2-n2ccnc2)CC1	2.985%
CCOC(=O)C1CCCN(c2ccc(-c3nc(C)no3)cn2)C1 (stereo not given)	-3.256%
COc1ccc(C(O)CN2CC(n3cc(C)cn3)C2)cc1 (stereo not given)	-26.31%
COc1ccc(C(=O)N2CCCC(NC(=O)C(C)C)C2)c(O)c1 (stereo not given)	103.8%
CN(C)C(=O)c1cc(S(=O)(=O)N2CCCC2Cn2ccnc2)cn1C (stereo not given)	11.52%
CN(C)Cc1nnc(C(=O)N(C)Cc2ccc(C(F)(F)F)cc2)o1	-9.605%

SMILES	Percent Effect
O=S(=O)(CCCNC1CCc2ncnn2C1)c1ccccc1 (stereo not given)	113.7%
O=C(NC1CC1)N(CCc1ccccc1)C1CCOC1 (stereo not given)	-8.792%
COc1cccc2ccc(N3CCC(O)(c4ccc(C)cn4)CC3)nc12	110%
CC(=O)N1[C@H](CN(C)C)C[C@@H]2CN(c3ncc(F)cn3)CC[C@@H]21.O=C(O)C(F)(F)F.O=C(O)C(F)(F)F	-11.57%
CN(C)C(=O)COC[C@]12COC[C@H]1CN(C1CCCC1)C2.O=C(O)C(F)(F)F	91.16%
Cn1cc(CN2CCOC[C@H]2c2nc(C(C)(C)C)co2)c2ccccc21	-4.393%
CCSc1ccc(C(=O)N2CCCC2C(=O)N2CCOCC2)cn1 (stereo not given)	144.8%
O=S(=O)(CCCn1cncn1)Cc1ccccc1Cl	-3.419%
NC(=O)CC1CCN(C(=O)c2cccn2Cc2cccs2)CC1	101.5%
Cc1cc(C)n(CC2CCCN2Cc2c(C)noc2C)n1 (stereo not given)	3.056%
CC[C@H](CO)NC(=O)c1coc(COc2ccccc2F)n1	-31.99%
O=C(NC1CCC1)[C@@H]1CC[C@@H]2[C@@H](CCN2CCc2ccccc2)O1.O=C(O)C(F)(F)F	-17.29%
CC(NC(N)=O)C(=O)NCc1ccc(Br)c(F)c1 (stereo not given)	-7.533%
COc1ccc(NC(=O)c2cccc(CN3CCCC3C)c2)cc1OC (stereo not given)	8.38%
CC(C(N)=O)N1CCc2onc(-c3cccc(F)c3)c2C1 (stereo not given)	31.58%
CC(C)n1nc2c(cc1=O)CN(c1nc3ccccc3s1)CC2	8.102%
CN(CC(N)=O)CC(=O)N(C1=CCCCC1)C1CC1	-2.779%
CN(CC(=O)NCC(F)(F)F)Cc1cccc2c1OCCO2	-18.06%
CC(=O)N1CCC(C(=O)N2CCOC(CC3CCCCC3)C2)CC1 (stereo not given)	-4.464%
Cc1cc(C)c(CNC(=O)N2CCCC2c2cccc(F)c2)c(=O)[nH]1 (stereo not given)	115.9%
CCCC(=O)N1C[C@@H]2CCN(c3cnccn3)C[C@@H]2C1.O=C(O)C(F)(F)F	107.8%
CC(=O)N1CCCN(C2CCCCc3ccccc32)CC1 (stereo not given)	16.59%
COc1ccc(NC(C)=O)cc1OCc1cccnc1	0.9629%
CCN1CCOCC12CCN(C(=O)C1CCCC1)CC2.O=C(O)C(F)(F)F	72.95%
O=C(COCC(F)(F)C(F)F)N1CCC2(CCCN(CCO)C2=O)C1 (stereo not given)	-15.14%

SMILES	Percent Effect
O=C1NCc2ccccc2CC12CCN(Cc1c(F)cccc1Cl)C2 (stereo not given)	159.3%
CCOCC1CN(c2ccc(C)nn2)Cc2nn(CC)cc21.O=C(O)C(F)(F)F.O=C(O)C(F)(F)F (stereo not given)	10.42%
Cc1nc(N(C)C)ncc1C(=O)NCCCn1nccc1C1CC1	-2.183%
CCOc1ccccc1C(CC(=O)O)NC(C)=O (stereo not given)	10.47%
O=C(CN1CCCC1Cn1cccn1)NC1CCOCC1 (stereo not given)	-8.305%
O=C(N1CCCC1)N1CCC2(CC1)CN(c1cccnc1)C(=O)CO2.O=C(O)C(F)(F)F	93.48%
CNc1nc(C)c(C(=O)N2CCCCC2CCc2ccccc2)s1 (stereo not given)	-0.1409%
CCC(=O)Nc1cccc(C(=O)NCCC2=CSC3=NCCCN23)c1	108.7%
O=C(CC1CSc2nccc(=O)n21)NCc1cc(-c2ccco2)on1 (stereo not given)	-4.448%
NS(=O)(=O)N1CCc2ccc(NC(=O)CCc3ccncc3)cc21	-8.791%
CC(C)NC(=O)NCc1ccc(C(=O)NC(C)Cn2cccn2)cc1 (stereo not given)	146.4%
Cc1ccoc1C(=O)N1CC[C@H]2C[C@H](c3nnc(C4CC4)o3)O[C@@H]2C1	102.2%
CCCN1CCc2nc(SCc3ccc(F)cc3)[nH]c(=O)c2C1	101.4%
CCOCC1CN(c2ccc(C)nn2)Cc2cnn(CC)c21.O=C(O)C(F)(F)F.O=C(O)C(F)(F)F (stereo not given)	109.7%
N#Cc1cc(NS(=O)(=O)c2ccc(C(=O)O)cc2F)ccc1F	-1.66%
COCCO[C@H]1CCN(C(=O)c2ccsc2)[C@H]1Cc1ccncc1	-3.115%
CN(Cc1ccc(Cl)s1)C(=O)CN(C)C1CCc2ccccc21 (stereo not given)	3.858%
O=C(Nc1cc(F)ccc1OCC1CCCO1)c1ccoc1 (stereo not given)	-0.8662%
CCCS(=O)(=O)NC(=O)c1ccc(Br)o1	-3.964%
COc1ccc(-n2ccnc2-c2cnc(N(C)C)nc2)cc1OC	-6.365%
CCC(CO)NC(=O)Nc1cc(F)ccc1SCC(F)F (stereo not given)	1.4%
COc1ccc(C2=C(C)C(N3CCc4ccccc4C3)=NS2(=O)=O)cc1	-1.571%
COCCC(=O)N1CCC2(CCN(Cc3cccc(F)c3)CC2)C1.O=C(O)C(F)(F)F	-14.27%
CC(C)(CNC(=O)OC(C)(C)C)NC(=O)C1CC(=O)N(C2CC2)C1 (stereo not given)	10.96%
CN(C)S(=O)(=O)N1CC[C@]2(C[C@H](Oc3ncccc3F)CO2)C1.O=C(O)C(F)(F)F	-14.15%

SMILES	Percent Effect
CC(C)c1cc(NC(=O)CN2CCCC2Cn2cccn2)on1 (stereo not given)	-0.3726%
CN1CCC/C1=N\S(=O)(=O)c1ccc(NC(=O)Cc2cccs2)cc1	91.75%
Cc1nc(-c2cc(F)c3c(c2)CC(CN)O3)c[nH]1 (stereo not given)	4.344%
O=C(NCCc1cccs1)[C@]12COC[C@H]1CN(Cc1ccncc1)C2.O=C(O)C(F)(F)F.O=C(O)C(F)(F)F	-23.54%
CC(=O)N1CCC(CCNC(C)c2cc(C)cc(C)c2)CC1 (stereo not given)	-3.402%
CCS(=O)(=O)N1CCN(C(=O)NC(C)C)CC2(CC(=O)N(C)C2)C1 (stereo not given)	-2.042%
Cc1cnn(CC(=O)N2CCC3(CCC(=O)N(CC(C)O)C3)CC2)c1 (stereo not given)	-3.932%
c1sc(C2CCCC2)nc1CN1CCn2c(nnc2C2CC2)C1	-0.3735%
Cc1cn2cc(C(=O)NC3CCCN(c4ncccn4)C3)ccc2n1 (stereo not given)	-3.56%
Cc1cc(C)nc(N2CC[C@@]3(O)CCN(S(=O)(=O)N(C)C)C[C@H]3C2)n1	-0.4533%
COc1cccc2c1OCC(CNC(=O)CSc1nc(N)n[nH]1)C2 (stereo not given)	-2.891%
O=C1CN(C(=O)c2cccc(C(F)(F)F)c2)CC(O)CN1CC1CC1 (stereo not given)	100.3%
CC(C)[C@@H]1CN(Cc2ccsc2)C[C@H]1NS(=O)(=O)N(C)C	12.46%
Clc1cccc(N2CCC(NCc3cc[nH]n3)C2)c1 (stereo not given)	-6.457%
CCc1nsc(N2CCn3c(nnc3-c3ccccc3)C2)n1	-13.36%
CC(=O)NC(C)(C)c1noc(C2(C#N)CCCCC2)n1	-6.661%
CCc1nc(CN2CCCN(C(=O)c3cnc[nH]3)CC2)cs1	-9.99%
CC(C)CCNC(=O)c1cccnc1Oc1cccnc1	3.255%
Cc1csc(N2CCCN(C(=O)C(C)n3ccnc3)CC2)n1 (stereo not given)	-4.315%
Cc1nn(C)c(C)c1C1COCCN1C(=O)Cc1cccc(F)c1 (stereo not given)	-20.34%
O=C1CC[C@H]2CN(c3ncc(F)cn3)CC[C@H]2N1CCc1ccccn1	-8.563%
CCc1nc(C)c([C@H]2CN(C)C[C@@H]2C(=O)NCCc2cnccn2)[nH]1	-9.925%
CN1CC2(CCCCN2C(=O)c2ccsc2)CC1=O (stereo not given)	106.9%
CC(=O)N1CCN(CCNc2ncc(Br)cc2C)CC1	3.175%
CN(Cc1ccccc1NCc1ncc[nH]1)C(=O)c1cccs1	4.243%
